# High-throughput results deposited in PubChem BioAssay by several laboratories.
# ALR inh – blocks human ALR sulfhydryl oxidase activity. purified ALR, DTT oxidation, H2O2 HRP-luminol luminescence. inhibition, % (no concentration beside the values). hit rate 3.8% among 290,000;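 active means mean replicate inhibition above about 79%, with every replicate also reaching it, limit read from the data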
# PREPL inh – inhibits the human prolyl oligopeptidase-like enzyme. inhibition, % at 5.96 µM. AID 2751. recombinant PREPL, fluorescence polarization activity-based probe. hit rate 0.68% among 320,000; in the data active means inhibition above about 43%;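 further: 0% = enzyme with DMSO and 100% = wells lacking enzyme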
# CHT block – inhibits the human high affinity choline transporter; hit rate 0.86% among 310,000; Q9GZV3; B-score at 10 µM; CHT-expressing cells, membrane potential dye, choline response; active compounds read low;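 active means B-score over 3 SD under the library average, and starting fluorescence ratio not unusually high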;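 further: choline stimulus applied at its EC90 after an EC20 pre-addition; B-score computed on integrated fluorescence ratio after choline addition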
# AI-2 QS modul – modulates the Vibrio harveyi AI-2 quorum sensing system; AID 2094; activity change, % at 7.5 µM; Vibrio harveyi JMH597 AI-2 luminescence/OD600 ratio, 9 h; active compounds read low; strain lacks LuxN and CqsS sensors; 0 = neutral-control median; hit rate 0.4% among 300,000; in the data active means activity change below about -75%, passing the limit was not always enough;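 further: luminescence divided by OD600 gain over 9 h not by final OD600 alone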
# CHT allo act – allosteric activators of human choline transporter CHT; Q9GZV3; CHT-expressing cells, membrane potential dye, choline EC20; active compounds read high; LV-AA mutant CHT in HEK293 cells; B-score at 10 µM; hit rate 0.49% among 310,000;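 active means initial fluorescence not abnormally high and integrated response B-score, plate-corrected, over 3 SD above library mean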
# * marks the source's active call; other numbers are inactive results; i = inactive; x = no result given. Rows were chosen to be rich in hits. Some 5% of all compounds tested hit in one or more screens of this group.
SMILES,ALR inh,PREPL inh,CHT block,AI-2 QS modul,CHT allo act
COc1cccc(-c2nc(CS(=O)CC(=O)NC3CC3)c(C)o2)c1 (stereo not given),99*,17,i,11,i
CC12CCC(C(=O)NCc3ccccc3)(OC1=O)C2(C)C (stereo not given),-6,1,i,9,i
COc1ccc(CN2CCC(CO)(CCOc3ccccc3)CC2)cc1C,-1,-16,i,17,i
C#CCN1N=C(c2ccc(C)cc2)CSC1=O,3,-37,i,15,i
O=C(/C=C/c1ccco1)NCc1ccccn1,2,-1,i,17,i
CC(=O)Nc1ccc(SCC(=O)c2ccc(Br)s2)cc1,99*,-6,i,0,i
O=C(N/N=C/c1c[nH]c2ccccc12)c1cc(-c2ccc3ccccc3c2)n[nH]1,36,35,i,-79*,i
Cn1c(/C(C#N)=C/c2ccc(O)cc2)nc2ccccc21,99*,-5,i,11,i
Cc1ccccc1NCCNc1ccccc1C,99*,31,i,7,i
O=C(O)c1ccc(/C=N/n2c(C3CCCCC3)n[nH]c2=S)cc1,98*,-4,i,18,i
O=C(O)CCc1ccc(-c2cccs2)n1CC1CCCO1 (stereo not given),99*,-5,i,21,i
CCN1/C(=C2/SC(=S)NC2=O)Sc2ccccc21,91*,2,i,9,i
COc1ccc(CNC(=O)CC(C)S(=O)(=O)c2ccc3c(c2)NC(=O)CO3)cc1 (stereo not given),-3,2,i,x,i
S=C(c1ccc(-c2ccc(Cl)cc2Cl)o1)N1CCCC1,96*,-4,i,13,i
COc1ccc(OC)c(C=NNC(=O)c2ccc(NS(=O)(=O)c3cccs3)cc2)c1,2,-3,x,x,x
O=c1nc(N/N=C/c2ccccn2)cn[nH]1,x,-39,i,-88*,i
C=CCNC(=S)N1CCN(c2ncc3c(=O)c(C(=O)O)cn(CC)c3n2)CC1,-6,5,i,20,i
O=C(CSc1nccc(=O)[nH]1)NCc1ccc(Cl)cc1,1,-1,i,26,i
Brc1cccc(CNc2nc3ccccc3n2CCN2CCCCC2)c1,x,52*,i,-3,i
Cc1ccc(S(=O)(=O)N2CCCC2C(=O)N2CCCCCC2)cc1 (stereo not given),-5,0,i,23,i
CC/C(=N\O)c1ccc(OC)c(OC)c1,1,9,i,20,i
CC12CCC(=O)N1C(C(=O)N1CCN(c3ccccc3)CC1)CS2 (stereo not given),24,22,i,18,i
CC(C)(C)C(=O)NC1=NCCS1,100*,19,i,15,i
CCN(CCCNC(=O)C1CCC(=O)N1Cc1ccc(C)cc1)c1cccc(C)c1 (stereo not given),99*,9,i,11,i
COC(=O)c1ccc(NC(=O)CSC2=NCCN2)cc1,99*,1,i,8,i
SMILES,ALR inh,PREPL inh,CHT block,AI-2 QS modul,CHT allo act
Cc1ccc(NC(=O)CSc2ncnc3ccccc23)cc1S(=O)(=O)N1CCOCC1,99*,-3,i,23,i
Cc1sc2nc(CSCC(=O)N(C)CC(=O)Nc3ccc(F)cc3)[nH]c(=O)c2c1C,99*,6,i,5,i
CCN(CC)c1ccc(NC(=O)c2ccc3c(c2)OCO3)cc1,99*,10,i,-18,i
C#CC(CC)(CC)NC(=O)NC1CCCCC1,-15,5,i,-5,i
COc1ccc(NC(=O)CSc2nnc(Cc3ccc(C)cc3)c(=O)n2N)cc1OC,91*,13,i,8,i
CSc1ccccc1NC(=O)CN(C)Cc1ccc(Br)cc1,x,3,i,20,i
COc1ccc(NC2CCCN(C(=O)c3ccc(C(C)=O)s3)C2)cc1 (stereo not given),92*,22,i,x,i
Cc1cc(NC(=O)CSc2nc3ccccc3s2)no1,-9,0,i,x,i
O=C1Nc2ccccc2/C1=N\N=C\c1ccc(O)c(O)c1,99*,2,i,33,i
O=C(CNC(=O)c1ccc(Br)o1)Nc1ccncc1,x,4,i,7,i
CCCCN(CC)CCCNC(=O)c1cn(C)c2ccc(S(=O)(=O)N(C)C3CCCCC3)cc2c1=O,1,8,i,1,i
O=C(C[n+]1ccccn1)c1ccccc1,-20,13,i,19,i
Cc1cc(NC(=O)CCC(=O)N(CC(=O)NC2CCCC2)c2ccc(Cl)cc2)no1,-14,5,i,-9,i
CC12CCC(=O)N1C(C(=O)Nc1ccc(F)c(Cl)c1)CS2 (stereo not given),2,1,i,-71,i
O=C(c1ccco1)N1CCN(C(=O)C2Cc3ccccc3CN2S(=O)(=O)c2ccc(F)cc2)CC1 (stereo not given),-12,3,i,-2,i
CSc1ccc(NC(=O)Nc2ccc(C(=O)NCC(=O)O)cc2)cc1,98*,x,i,2,i
Cc1c(C(=O)c2ccc(Cl)cc2[N+](=O)[O-])c2ccccn2c1CCC#N,95*,10,i,5,i
Cc1cccc(S(=O)(=O)N2CCN(Cc3ccc4c(c3)OCO4)CC2)c1,2,16,i,16,i
CN(C)C(=O)c1ccc(Nc2nnc(-c3ccc(O)cc3)c3ccccc23)cc1,74,-1,i,1,i
COCCn1c(SCC(=O)OCc2ccccc2)nc2c1c(=O)[nH]c(=O)n2C,98*,1,i,21,i
Cc1cccc(NC(=O)COC(=O)c2cccc3c2C(=O)c2ccccc2C3=O)c1C,x,59*,i,9,i
COc1cc(/C=N/O)cc(Cl)c1OC,2,5,i,9,i
O=C(CSc1nc(O)cc(=O)n1-c1ccccc1)Nc1nc2ccccc2s1,99*,-5,i,3,i
Nc1cc([N+](=O)[O-])ccc1O,99*,7,i,18,i
COc1ccc(CCNC(=O)CCCCCN2C(=O)[C@@H]3Cc4ccccc4CN3C2=O)cc1OC,-1,20,i,10,i
O=C(Nc1ccncc1)C1CCN(S(=O)(=O)c2ccccc2C(F)(F)F)CC1,4,13,i,-5,i
